HepG2 viability: qHTS for Inhibitors of TGF-b: Cytotox Counterscreen; HepG2 CAGA-GFP viability, ATP luminescence, 18 h; AID 588856, 2011; 410,000 tested, 0.76% active; Potency, µM (top dose mostly 46.1 µM), hits mostly cytotoxic
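HepG2 CAGA-GFP cells (1000/well, DMEM with 1% FBS) received compound, then TGF-beta at 500 pg/mL final, and were incubated 18 hours at 37 degrees C. Viability was read by CellTiter-Glo luminescence. Media-only wells were set as complete cell-killing and DMSO as no toxicity.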
DT40 TDP1 no CPT: qHTS for Inhibitors of human tyrosyl-DNA phosphodiesterase 1 (TDP1): qHTS in cells in absence of CPT; DT40 Tdp1-/- hTDP1 cells, no CPT, ATP luminescence, 48 h; Potency, µM (highest dose often 46.2 µM), usual class: inhibitors; 420,000 tested, 15% active; AID 686978, 2013; also: nearly all actives have a fitted effect of over 55% in size
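Stably hTDP1-transfected Tdp1-null chicken DT40 cells were treated with library compounds minus camptothecin and grown for at least 48 hr at 37 °C, after which cellular ATP was quantified by luminescence.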
IL1B secr inh: qHTS for Inhibitors of Inflammasome Signaling: IL-1-beta AlphaLISA Primary Screen. THP-1 LPS/ATP IL-1B secretion, AlphaLISA, 16 h; stronger effect = lower value. AID 743279, 2014. 360,000 tested, 4.7% active. activity change, % at 57.5 µM; in the data active = activity change below about -50%; inconclusive = mostly about -30% to -49%
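THP-1 cells pretreated 1 hr with compounds (up to 57.5 uM final), then stimulated with LPS (250 ng/mL final) plus ATP (1.25 mM final); secreted IL-1B measured by AlphaLISA after 16 hr, decreased signal indicating inhibition.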
TGFb SMAD3 inh: qHTS for Inhibitors of TGF-b; Potency, µM (doses to about 46.1 µM), actives largely listed as inhibitors; HepG2 CAGA-GFP TGF-b/SMAD3 reporter, GFP fluorescence, 18 h; TGF-beta stimulated, 500 pg/mL final; 410,000 tested, 1.2% active; AID 588855, 2011; also: nearly all actives have a fitted effect of over 65% in size
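First, reporter cells (HEPG2 CAGA-GFP) rested 2 h at 37 degrees C. Next, compounds were pinned in and TGF-beta added to 500 pg/mL final. After 18 h, GFP was imaged per cell and summed per well.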
TDP1 cell CPT: qHTS for Inhibitors of human tyrosyl-DNA phosphodiesterase 1 (TDP1): qHTS in cells in presence of CPT; chicken DT40 Tdp1-/-;hTDP1 cells + 20 nM CPT, ATP luminescence, 48 h; AID 686979, 2013; 420,000 tested, 12% active; Potency, µM (highest dose often 46.2 µM), usual class: inhibitors; also: nearly all actives have a fitted effect of over 55% in size
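Cell growth measured by CellTiter-Glo luminescence after a minimum 48 h, 37 C compound exposure with 20 nM CPT in Tdp1-knockout DT40 cells stably expressing hTDP1, seeded 400/well; qHTS titration format.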
S-ASM inh: Inhibitors of Secretory Acid Sphingomyelinase (S-ASM): qHTS; Sphingomyelin phosphodiesterase (Homo sapiens), P17405; Potency, µM (titrated, usually from 57.5 µM), actives largely listed as inhibitors; AID 504937, 2011; 340,000 tested, 0.006% active; placental ASM, HMU-PC fluorogenic substrate, 60 min
Target sequence (P17405 47-631 limits assumed): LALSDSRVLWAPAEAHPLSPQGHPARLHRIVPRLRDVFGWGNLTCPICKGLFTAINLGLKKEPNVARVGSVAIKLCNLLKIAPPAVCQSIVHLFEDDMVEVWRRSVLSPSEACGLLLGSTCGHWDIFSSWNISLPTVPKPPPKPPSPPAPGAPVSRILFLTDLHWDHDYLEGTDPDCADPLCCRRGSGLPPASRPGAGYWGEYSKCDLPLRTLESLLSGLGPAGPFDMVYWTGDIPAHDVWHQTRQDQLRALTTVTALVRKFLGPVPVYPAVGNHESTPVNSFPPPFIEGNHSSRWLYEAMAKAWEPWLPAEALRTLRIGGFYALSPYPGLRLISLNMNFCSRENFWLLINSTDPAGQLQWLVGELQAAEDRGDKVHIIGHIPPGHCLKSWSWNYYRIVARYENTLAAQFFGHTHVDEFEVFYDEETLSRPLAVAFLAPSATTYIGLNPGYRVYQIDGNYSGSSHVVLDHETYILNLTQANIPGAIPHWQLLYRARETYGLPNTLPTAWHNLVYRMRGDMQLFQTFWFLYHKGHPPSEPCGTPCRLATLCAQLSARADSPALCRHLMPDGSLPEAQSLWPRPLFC
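qHTS format. ASM enzyme prepared from human placenta hydrolyses the fluorogenic substrate HMU-PC0 (9 uM final) over 60 min at 37 °C after a 10 min compound preincubation.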
Large screens that a line does not name were inactive. A selection: hits, their analogues and other compounds. The true share with any hit is near 19%. Unless noted, calls follow the shape of the dose curve; as a rule, active = well fitted curve in the direction sought with a large enough effect; inconclusive = small, poorly fitted or top-dose-only effect, or another doubt; inactive = no such curve, though single readings can be large; an effect the other way counts as inactive or inconclusive.

CCCCN1C(=O)C(CC(=O)NCCCCc2ccccc2)CC(C(=O)N2CCCCCC2)=C1C (stereo not given)	DT40 TDP1 no CPT 18µM, TDP1 cell CPT 18µM (no result: HepG2 viability, TGFb SMAD3 inh, S-ASM inh)
Cc1ccc(-c2csc(=Nc3ccccc3)n2Cc2ccc3c(c2)OCO3)cc1	DT40 TDP1 no CPT 9.2µM, TDP1 cell CPT 15µM (no result: IL1B secr inh, S-ASM inh)
CCOC(=O)Cc1csc(NC(=O)c2c(O)c3ccccc3n(CC(C)C)c2=O)n1	none
COc1cc(/C=C/C(=O)NCCc2ccc(S(N)(=O)=O)cc2)ccc1OCC#N	TDP1 cell CPT 18.4µM
O=C(c1ccco1)N1CCN(CC(O)COc2ccc3oc4ccccc4c3c2)CC1 (stereo not given)	DT40 TDP1 no CPT inconclusive, TGFb SMAD3 inh inconclusive, TDP1 cell CPT 18µM
CCOCCCNC(=O)C1CCCN(S(=O)(=O)c2cccc3nsnc23)C1 (stereo not given)	none
CC(C)(C)S(=O)N1Cc2cc(C(=O)NCc3ccc4c(c3)OCO4)nc(-c3cccc(-c4ccccc4)c3)c2[C@@H]1CCO (stereo not given in full)	DT40 TDP1 no CPT inconclusive, TDP1 cell CPT 23.1µM (no result: S-ASM inh)
NC(=O)c1cc2ccc(O)cc2oc1=Nc1ccccc1	DT40 TDP1 no CPT inconclusive, TDP1 cell CPT 14.6µM
COC(=O)c1c(NC(=O)CN2CCCc3ccccc32)sc(C)c1C	DT40 TDP1 no CPT inconclusive, TDP1 cell CPT 21µM
CN1CCN(S(=O)(=O)c2ccc3ccccc3c2)CC1	none
CC(=O)c1ccc(N2CCN(C(=O)c3cc4c(C)nc5ccccc5c4o3)CC2)cc1	DT40 TDP1 no CPT inconclusive
COC(=O)/C=C1/SC(=Nc2ccc(C)cc2C)NC1=O	DT40 TDP1 no CPT inconclusive
CCOc1ccc(S(=O)(=O)N2CCCCC2)cc1NC(=O)c1c(CC)noc1C	none (no result: S-ASM inh)
CCCn1c(C)cc(C(=O)COc2ccc(-c3nnco3)cc2)c1C	DT40 TDP1 no CPT 7.3µM, TDP1 cell CPT 4.6µM (no result: IL1B secr inh)
Cc1cc(=O)[nH]c2nnc(SCC(=O)Nc3ccc(F)cc3F)n12	none (no result: IL1B secr inh, S-ASM inh)
CC1=C(C(=O)OCc2ccccc2)C(/C=C/c2ccccc2)NC(=S)N1 (stereo not given)	DT40 TDP1 no CPT 29.1µM, IL1B secr inh inconclusive, TGFb SMAD3 inh inconclusive, TDP1 cell CPT 16.4µM
FC(F)(F)c1cc(CCN2CCNC[C@@H]2CC2CCCCC2)cc(C(F)(F)F)c1	DT40 TDP1 no CPT inconclusive, IL1B secr inh -101, TGFb SMAD3 inh inconclusive, TDP1 cell CPT 23µM
CCOc1ccc(-c2[nH]ncc2-c2ccc(OC)c(OC)c2)c(O)c1	DT40 TDP1 no CPT 3.7µM, TDP1 cell CPT 3.7µM
C=CCN(CC=C)c1ccc(/C=C/c2ccnc3ccccc23)cc1	DT40 TDP1 no CPT inconclusive, TGFb SMAD3 inh inconclusive, TDP1 cell CPT 18µM (no result: IL1B secr inh, S-ASM inh)
COc1cc(-c2[nH]ncc2CN2CCc3sccc3C2)cc(OC)c1OC	DT40 TDP1 no CPT 10µM, TGFb SMAD3 inh inconclusive, TDP1 cell CPT 15µM
Fc1ccc(-[n+]2nc(Nc3ccccc3)sc2-c2ccc(OCc3ccccc3)cc2)cc1	DT40 TDP1 no CPT 23µM, TDP1 cell CPT 16µM
CCCCN(CCCNC(=O)c1ccc2c(c1)NC(=O)CN2C)c1ccccc1	HepG2 viability 15.8µM, DT40 TDP1 no CPT inconclusive, IL1B secr inh -103.1, TGFb SMAD3 inh inconclusive, TDP1 cell CPT inconclusive (no result: S-ASM inh)
O=C(CCCOc1ccc(Cl)cc1Cl)NC(Cc1ccccc1)C(=O)O (stereo not given)	none
O=C(Cc1c(O)c2ccccc2[nH]c1=O)N(Cc1ccccc1)Cc1ccccc1	none
CCOc1ccc2ccccc2c1/C=N/NC(=O)CNC(=O)C(c1ccccc1)c1ccccc1	DT40 TDP1 no CPT inconclusive, TGFb SMAD3 inh inconclusive
O=C(Nc1cccc(Cl)c1)c1ccc(F)c(S(=O)(=O)N2CCN(c3ccccn3)CC2)c1	DT40 TDP1 no CPT 18.4µM, TGFb SMAD3 inh inconclusive, TDP1 cell CPT 23.1µM
Cc1c(CNC2CCC(C)CC2)c(C(=O)O)c(C)n1Cc1ccccc1F (stereo not given)	DT40 TDP1 no CPT inconclusive (no result: IL1B secr inh, S-ASM inh)
N#C/C(=C/C1=C(N2CCOCC2)C(=C/c2ccc(Cl)cc2Cl)/CC1)C(=O)Nc1ccccc1F	DT40 TDP1 no CPT 10.3µM, TDP1 cell CPT inconclusive
CC12CN(S(=O)(=O)c3ccccc3)CC(C)(CN(S(=O)(=O)c3ccccc3)C1)C2	DT40 TDP1 no CPT inconclusive, TDP1 cell CPT 2.3µM
COc1cccc(NC(=O)C2CCCN(c3nnc(-n4c(C)ccc4C)s3)C2)c1 (stereo not given)	DT40 TDP1 no CPT 13µM, TDP1 cell CPT 18µM (no result: IL1B secr inh, TGFb SMAD3 inh, S-ASM inh)
Cc1c(C(=O)NC(C)(C)C)sc2ncnc(NCCN(C)C)c12	none (no result: HepG2 viability, IL1B secr inh, TGFb SMAD3 inh, S-ASM inh)
N#CC1(c2ccc(NC(=O)c3ccccc3F)cc2)CCCC1	DT40 TDP1 no CPT inconclusive, IL1B secr inh -68.5, TGFb SMAD3 inh inconclusive, TDP1 cell CPT inconclusive
COc1ccc(C(CNC(=O)c2cccc(Br)c2)N2CCCC2)cc1 (stereo not given)	DT40 TDP1 no CPT inconclusive, TDP1 cell CPT inconclusive
Cc1c(/C=N/NC(=O)c2cccnc2)c2ccccc2n1Cc1ccccc1	DT40 TDP1 no CPT 7.3µM, TGFb SMAD3 inh inconclusive, TDP1 cell CPT 12µM
COc1ccc(CNC(=O)c2cc3cccc(OC)c3oc2=N)cc1	DT40 TDP1 no CPT inconclusive

Bioassay records as filed in PubChem BioAssay.
